From PubChem BioAssay (NCATS) come the findings set out here.

Structures are written as SMILES. Inconclusive results are not listed. Where a call stands in place of a potency, no number is given. Active and inactive are the calls of the source. Calls come from the whole dose curve; as a rule, active = well fitted cell-killing curve with a large enough effect; inconclusive = small, poorly fitted or top-dose-only effect; inactive = flat fitted curve, though single readings scatter.
Potency is the fitted concentration of half-maximal effect.

This assay is described as follows: qHTS of pediatric cancer cell lines to identify multiple opportunities for drug repurposing: Primary screen for control Hh wild type fibroblast cells (AID 1347106). Note: nearly all actives have a fitted effect of over 55% in size. The conditions noted are these: Hh wild-type fibroblast viability, CellTiter-Glo luminescence, 48 h; series mostly up to 46 µM. An excerpt: Drug repurposing or repositioning has been offered as a strategy for drug development in oncology programs. This approach has special potential for childhood cancers and other rare or orphan diseases, where the expected return on new drug development has been a disincentive to pharmaceuticals.
In this project we exploit the poly-pharmacology of drugs to discover new indications via phenotypic screening of a panel of 19 well-characterized cell lines derived from solid tumors seen in children and adolescents. The goal is to identify approved drugs with previously unrecognized anticancer properties that has the potential to reveal new mechanisms and biological processes involved in carcinogenesis or drug resistance. We employed a titration-based paradigm (quantitative high-throughput screening or qHTS), where all compounds were tested at multiple concentrations for their effect on cell viability. Concentration-response curves (CRCs) were derived directly from the primary screen, and both potency and efficacy values were used to identify compounds with robust bioactivity profiles. We screened the NIH Chemical Genomics Center (NCGC) Pharmaceutical Collection (NPC) and Mechanism Interrogation Plate (MIPE) small molecule collections of approved and investigational compounds against these cell lines; and measured metabolically active cells after 48 hours of compound treatment as a proxy for cell viability.
Assay Submitter: Nathalia J. Martinez, National Center for Advancing Translational Sciences, National Institutes of Health, Rockville, MD, USA; email: natalia.martinez@nih.gov
[1] Shen, M et al. Quantitative high-throughput phenotypic screening of pediatric cancer cell lines identifies multiple opportunities for drug repurposing. Oncotarget 2017 Dec 19;9(4):4758-4772. PMID 29435139.
The cells were obtained from University of North Carolina (UNC), Pediatric Preclinical Testing Program (PPT), and Coriell Institute (CI).
qHTS cell viability assay:
Cells were assayed in growth media at a density of 500-1,000 cells/well. Five microliters of cells were dispensed into 1,536-well, white, solid-bottom, TC-treated plates (Greiner Bio One) using a multidrop dispenser and incubated at 37 degrees C, 5% CO2, under a humidified atmosphere for 5 hours. Twenty-three nanoliters of compounds and controls (neutral control DMSO or positive control bortezomib at final concentration of 2.3 µM) were subsequently transferred by Kalypsys pintool. For primary screens, the MIPE collection was tested at 11-point dilutions (final concentrations range from 0.78 nM to 46 µM) and the NPC collection at 8-point dilutions (final concentrations range from 0.59 nM to 46 µM). Compounds tested in follow-up screens were assayed at 11-point dilutions. Cells were incubated for 48 hours, followed by addition of 3 µL of CellTiter-Glo (Promega). After a 15 min incubation at room temperature, samples were analyzed for luminescence intensity using a ViewLux High-throughput CCD imager equipped with clear filters.
Take `CCOP(=O)(NC(C)C)Oc1ccc(SC)c(C)c1` (stereo not given): the Potency result is “inactive”.

On to `CCNC(=O)CC1N=C(c2ccc(Cl)cc2)c2cc(OC)ccc2-n2c(C)nnc21` (stereo not given), for which the Potency result is “inactive”.

In the case of `CCOP(=O)(OCC)C(C)NC(=O)N(CCCl)N=O` (stereo not given), the Potency result is “inactive”.

On to `O=[N+]([O-])c1ccc([As](=O)(O)O)cc1`, for which the Potency result was “inactive”.

Turning to `C[C@@]12OC(=O)[C@]1([C@@H](O)[C@@H]1C=CCCC1)NC(=O)[C@H]2CCCl`, the Potency was 0.0935 µM (active).

With `C[C@]12CC[C@H](O)CC1=CC[C@H]1[C@H]3CCC(=O)[C@@]3(C)CC[C@@H]12`, the Potency result was “inactive”.

On to `COc1ccc2c(c1)[C@]13CCCCC1C(C2)N(C)CC3` (stereo not given in full), for which the Potency result is “inactive”.

For `CN(C)[C@@H]1C(=O)C(C(N)=O)=C(O)[C@@]2(O)C(=O)C3=C(O)c4c(O)cccc4[C@@](C)(O)[C@H]3[C@H](O)[C@@H]12`, the Potency entry is “inactive”.

`CC(C)N[C@@H]1CCn2c(=O)[nH]c3cccc(c32)[C@@H]1O`: the Potency is 11.8 µM (active).

`c1ccc2c(CN3CCNCC3)cccc2c1`: the Potency result was “inactive”.

As for `COC(C)(C)CCCC(C)C/C=C/C(C)=C/C(=O)OC(C)C` (stereo not given), the Potency result is “inactive”.

Take `CCCCCCCCc1ccc(O)cc1`: the Potency entry is “inactive”.

Consider `CCCC[N+]1(C)[C@H]2CC(OC(=O)[C@H](CO)c3ccccc3)C[C@H]1[C@H]1O[C@H]12` (stereo not given in full), for which the Potency result was “inactive”.

Regarding `O=C1C=CC[C@@H]2[C@H]3CCCN4CCC[C@@H](CN12)[C@@H]34`, the Potency result is “inactive”.

Turning to `CC1=C(C(=O)O)N2C(=O)[C@@H](N)[C@H]2SC1`, the Potency result is “inactive”.

`COc1ccc(C(c2ccc(OC)cc2)C(Cl)(Cl)Cl)cc1`: the Potency entry is “inactive”.

Take `OCCCBr`: the Potency result was “inactive”.

For `CN[C@@H](C)[C@H](O)c1ccccc1`, the Potency entry is “inactive”.

Regarding `CC(C)NCC(O)c1ccc([N+](=O)[O-])cc1` (stereo not given), the Potency result was “inactive”.

As for `COCC1(CO)C(=O)C2CCN1CC2` (stereo not given), the Potency result was “inactive”.

As to `CC(N[C@H]1C[C@H]1c1ccccc1)c1ccc2c(c1)OCCO2` (stereo not given in full), the Potency entry was “inactive”.

Turning to `O=[N+]([O-])c1ncc[nH]1`, the Potency entry is “inactive”.

Consider `CC(=O)N(C)c1cccc(-c2ccnc3c(C(=O)c4cccs4)cnn23)c1`, for which the Potency entry is “inactive”.

For `NC1=NC(=O)N2CC12` (stereo not given), the Potency result is “inactive”.

`CCCCC(CC)COC(=O)c1ccccc1C(=O)OCC(CC)CCCC` (stereo not given): the Potency entry is “inactive”.

`O=C(Oc1ccc([N+](=O)[O-])cc1)N1CCN(Cc2cccc(Oc3ccccc3)c2)CC1`: the Potency was 3.32 µM (active).

With `Cc1cc(O)ccc1Cl`, the Potency result is “inactive”.

With `C=C[C@@H]1CN2CCC1C[C@H]2[C@H](O)c1ccnc2ccccc12` (stereo not given in full), the Potency result is “inactive”.

Take `COc1ccc2c(c[n+](C)c3c4cc5c(cc4ccc23)OCO5)c1OC`: the Potency is 26.4 µM (active).

Take `Nc1ccc([N+](=O)[O-])cc1`: the Potency result was “inactive”.

Regarding `COCCOCCO`, the Potency result is “inactive”.

For the compound `CC(C)N(CCNC(=O)CN1CCCC1=O)C(C)C`, the Potency result is “inactive”.

With `O=[N+]([O-])c1c2ccccc2cc2ccccc12`, the Potency entry was “inactive”.

Turning to `CCC(=O)O[C@@H]1C=C2CCC3C(CCC4(C)C3CC[C@@H]4OC(=O)CC)C2CC1` (stereo not given in full), the Potency entry was “inactive”.

Consider `Oc1ccc2c3c1O[C@H]1c4[nH]c5c(c4C[C@@]4(O)[C@@H](C2)N(CC2CC2)CC[C@]314)C[C@@]1(O)[C@H]2Cc3ccc(O)c4c3[C@@]1(CCN2CC1CC1)[C@H]5O4`, for which the Potency result was “inactive”.

Regarding `COc1ccc(CC2NCCc3cc(OC)c(OC)cc32)cc1OC` (stereo not given), the Potency entry is “inactive”.

Consider `CC(C)Oc1cccc(NC(=O)c2ccccc2C(F)(F)F)c1`, for which the Potency entry is “inactive”.

`O=S(=O)(O)C(F)(F)C(F)(F)C(F)(F)C(F)(F)C(F)(F)C(F)(F)C(F)(F)C(F)(F)F`: the Potency entry is “inactive”.

Take `O=C(O)c1cc(Oc2ccc(C(F)(F)F)cc2Cl)ccc1[N+](=O)[O-]`: the Potency entry is “inactive”.

Take `C[C@@H]1[C@H](O)[C@@H](C)C=CC=CCCC=CC=CC=CC=C[C@H](O[C@H]2O[C@@H](C)[C@H](O)[C@@H](N)[C@@H]2O)CC2O[C@](O)(C[C@@H](O)[C@H](O)CC[C@@H](O)C[C@@H](O)C[C@@H](O)CC(=O)O[C@H]1C)C[C@H](O)[C@H]2C(=O)O`: the Potency entry is “inactive”.
